Experimental data published in PubChem BioAssay AID1259421 (Broad Institute, 2018).
Several values for one entry are separate records, joined by “and”; a condition that tells them apart may be missing. Equal values may be shown once. Among all 6,400 compounds or so, about 610 (9.5%) were called active. Rule as the data show it: active = activity change below about -70%; inconclusive = no clear call, values can overlap the other calls; inactive = above that. Many of the other results were omitted from the sample, so actives are more common in it than they were. Some structures have more than one record in an assay (separate samples or runs), and their calls can disagree.

test: T. gondii ME49Luc in HeLa cells, luciferase assay, 72 h, no IFN-y (AID 1259421); details: stronger effect = lower value, concentration not given here

SMILES | activity change, negative = inhibition
COc1ccccc1C1(O)CCN(CCCn2c3ccccc3c3ccccc32)CC1 | -73.1% (active) and -52.5% (inactive)
Cc1cc(Nc2cc(N3CCN(C)CC3)nc(Sc3ccc(NC(=O)C4CC4)cc3)n2)n[nH]1 | -15.4% (inactive) and -14.2% (inactive) and -8.95% (inactive)
CCCCCCCCNC(=O)C(Cc1ccc(OCc2ccncc2)cc1)NC(=O)C1CCC(CN)CC1 (stereo not drawn) | 20.5% (inactive)
O=C(c1ccc(Nc2nccc(-c3cc4ccccc4s3)n2)cc1)N1CCC(N2CCCC2)CC1 | -80.6% (active) and -80.3% (active)
CC(C)C[C@@H](C(=O)N[C@H](C(=O)OC1CCCC1)c1ccccc1)[C@H](O)C(=O)NO | -91.3% (active)
CN(C)CCOc1ccc(/C(=C(/CCCl)c2ccccc2)c2ccccc2)cc1 | -77.6% (active) and -84.8% (active)
S=c1[nH]c2ccccc2s1 | 14.8% (inactive) and 4.19% (inactive)
Cn1c(C#N)ccc1-c1ccc2c(c1)C(C)(C)OC(=S)N2 | -80.3% (active)
Cc1cc(C)c(N(Cc2ccccc2)S(=O)(=O)c2ccc(OCCNC(=O)c3cc4ccccc4o3)cc2)c(C(=O)NO)c1 | -49.7% (inactive)
CSC1SCC2C(=O)N(C)C(C(C)C)C(=O)OCC(NC(=O)c3cnc4ccccc4n3)C(=O)NC(C)C(=O)N(C)C1C(=O)N(C)C(C(C)C)C(=O)OCC(NC(=O)c1cnc3ccccc3n1)C(=O)NC(C)C(=O)N2C (stereo not drawn) | -84.4% (active)
Cc1ccc(CC2(O)CCN(CCOc3ccc(O)cc3)CC2)cc1 | -6.15% (inactive) and -9.12% (inactive)
COc1ccc(-c2coc3cc(O)ccc3c2=O)c(OC)c1 | 11.6% (inactive)
C[N+]1(C)[C@@H]2CC(OC(=O)[C@H](CO)c3ccccc3)C[C@H]1[C@@H]1O[C@@H]12 (stereo partly drawn) | 10.8% (inactive)
Cn1cnc(=N)c2[nH]cnc21 | 11% (inactive)
CC[C@H]1CN2CCc3cc(OC)c(OC)cc3C2C[C@@H]1CC1NCCc2cc(OC)c(OC)cc21 (stereo partly drawn) | -81.1% (active) and -96.6% (active)
COc1ccc(Cc2cnc(N)nc2N)cc1OC | 9.87% (inactive)
CCN1CCCC(OC(=O)C(c2ccccc2)c2ccccc2)C1 (stereo not drawn) | 9.52% (inactive) and 11.2% (inactive)
COc1cc(/C=C/C(=O)O[C@H]2CC[C@]34CC35CC[C@]3(C)[C@@H](C(C)CCC=C(C)C)CC[C@@]3(C)C5CCC4C2(C)C)ccc1O (stereo partly drawn) | 9.65% (inactive)
Cc1c(C(=O)Nc2ccc(N3CCC(N4CCOCC4)CC3)c(C#N)c2)cnn1-c1ccc(Cl)cc1 | -92.1% (active)
C[C@@]12CCC3[C@@](CC[C@@H]4[C@](C)(C(=O)O)CCC[C@@]34C)(CC1=O)C2 (stereo partly drawn) | 7.66% (inactive)
CCCC(C)NC(=O)c1ccc(Cl)c(Cl)c1 (stereo not drawn) | 6.33% (inactive)
CCC[C@H](NC(=O)[C@@H]1[C@H]2CCC[C@H]2CN1C(=O)[C@@H](NC(=O)[C@@H](NC(=O)c1cnccn1)C1CCCCC1)C(C)(C)C)C(=O)C(=O)NC1CC1 | -72.4% (active)
CCCCCCCCCCCCC/C=C/[C@@H](O)[C@H](CO)NC(C)=O | 16.6% (inactive)
COc1cc(OC)c2c(=O)c(OC)c(-c3ccccc3)oc2c1 | 43.5% (inactive)
Oc1cc(O)c2c(c1)O[C@H](c1ccc(O)c(O)c1)[C@H](O)[C@H]2c1c(O)cc(O)c2c1O[C@H](c1ccc(O)c(O)c1)[C@@H](O)C2 | -71.6% (active)
CCCCC/C=C\C[C@@H](O)/C=C/C=C/C=C\[C@@H](O)CCCC(=O)O | 7.41% (inactive)

SMILES | activity change, negative = inhibition
C[C@]12CC[C@@H]3c4ccc(O)cc4CC[C@H]3[C@@H]1C[C@@H](O)[C@@H]2O | -0.302% (inactive)
C[C@H]1CNCCCN1S(=O)(=O)c1cccc2cncc(F)c12 | -2.52% (inactive)
Cc1ccnc(NC(=O)C(C)c2cccc(C(=O)c3ccccc3)c2)c1 (stereo not drawn) | 48.4% (inactive)
O=C(O)C1(Cc2cccc(Nc3nccs3)n2)CCC(Oc2cccc(Cl)c2F)CC1 (stereo not drawn) | -34% (inactive)
c1ccc2sc(SN3CCOCC3)nc2c1 | 17.7% (inactive)
CSc1ccc2c(c1)N(CCC1CCCCN1C)c1ccccc1S2 (stereo not drawn) | 31.1% (inactive) and -16.1% (inactive)
COc1cc(-c2ccc(=O)[nH]n2)ccc1OC(F)F | -98.8% (active) and -89.5% (active)
Nc1c2c(nc3ccccc13)CCCC2 | -1.53% (inactive) and -2.1% (inactive)
CC(C)ON([C@@H](C(=O)NO)C(C)C)S(=O)(=O)c1ccc(-c2ccccc2)cc1 | -87.2% (active)
CCN(CC)S(=O)(=O)c1ccc(C(=O)O)cc1 | -0.641% (inactive) and 12.4% (inactive)
COC(=O)c1ccc2c(C(=Nc3ccc(N(C)C(=O)CN4CCN(C)CC4)cc3)c3ccccc3)c(O)[nH]c2c1 | -75.7% (active)
COC(=O)[C@@H]1CC(=O)O[C@H](C)C/C=C/C=C/[C@H](O)[C@H](C)C[C@H](CC=O)[C@H](OC2O[C@H](C)[C@@H](OC3C[C@@](C)(O)[C@@H](OC(=O)CC(C)C)[C@H](C)O3)[C@H](N(C)C)[C@H]2O)[C@H]1OC (stereo partly drawn) | -63.5% (inactive)
C[C@@H](N)c1ccc(C(=O)Nc2ccnc3[nH]ccc23)cc1 | -3.01% (inactive)
C[C@]12CCC(=O)C=C1CCC1C2[C@@H](O)C[C@@]2(C)C1CC[C@]2(O)C(=O)COC(=O)CCC(=O)O (stereo partly drawn) | -4.51% (inactive) and -4.05% (inactive)
CC1(C)CC23C(=O)CCC(O)C2(C)CCC13 (stereo not drawn) | 11.7% (inactive)
CCc1c2c(nc3ccc(O)cc13)-c1cc3c(c(=O)n1C2)COC(=O)[C@]3(O)CC | -93.3% (active)
C=CC(=O)Nc1cccc(Sc2nc(Nc3ccc(N4CCN(C)CC4)cc3)ncc2Cl)c1 | -58.5% (inactive)
OC[C@H]1NC[C@@H](O)[C@@H](O)[C@@H]1O | 13.1% (inactive)
CN[C@@H]1C[C@H]2O[C@@](C)([C@@H]1OC)n1c3ccccc3c3c4c(c5c6ccccc6n2c5c31)C(=O)N[C@H]4O | -88.9% (active)
O=C(O)c1cc(=O)c2ccc(Cl)cc2[nH]1 | 9.46% (inactive) and -2.93% (inactive)
CC(C)COC(=O)c1ccc(N)cc1 | 47.4% (inactive)
COCCn1c2c([n+](Cc3cnccn3)c1C)C(=O)c1ccccc1C2=O | -83.1% (active) and -81.3% (active)
CCCCCCCCCCCCCCCCCC(=O)OCC(O)CO (stereo not drawn) | 5.64% (inactive)
C[C@H]1OC(O)[C@H](O)[C@H](O)[C@H]1O (stereo partly drawn) | -0.633% (inactive)
CCc1cc(C(C)=O)c(O)cc1OCCCCCC(C)(C)c1nn[nH]n1 | 50.8% (inactive) and 31.2% (inactive)
COc1ccc2c(c1)c(C1=C(c3c[nH]c4ccccc34)C(=O)NC1=O)cn2CCCN(C)C | -36.9% (inactive)

SMILES | activity change, negative = inhibition
CCCCCCCCCCCC[N+](C)(C)CCOc1ccccc1 | 14.1% (inactive)
NCC(=O)N1C[C@H](NC(=O)c2ccccc2)C[C@H]1C(=O)O | 17.6% (inactive)
O=c1[nH]c(-c2ccc(C(F)(F)F)cc2)nc2c1CSCC2 | 29.4% (inactive)
CNC(=O)c1cc(COc2nnc(Nc3ccc(Cl)cc3)c3ccoc23)ccn1 | -9.12% (inactive)
Cc1cc(S(=O)(=O)O)c2c(C)ccc(C(C)C)cc1-2 | 0.707% (inactive)
O=C(Nc1ccc(O)cc1)c1ccccc1O | 30.3% (inactive)
CCC(C(=O)O)c1ccc(N2Cc3ccccc3C2=O)cc1 (stereo not drawn) | 122% (inactive)
CN(C)Cc1cccc(N=C(c2ccccc2)c2c(O)[nH]c3cc(C(=O)N(C)C)ccc23)c1 | -81.4% (active)
CN1CCN(CCCCN2C(=O)CN(/N=C/c3ccc(-c4ccc(Cl)cc4)o3)C2=O)CC1 | 16.2% (inactive)
Nc1ncn([C@H]2C[C@H](O)[C@@H](CO)O2)c(=O)n1 | 35.6% (inactive)
O=C(N[C@@H](CO)[C@H](O)c1ccc([N+](=O)[O-])cc1)C(Cl)Cl | 5.04% (inactive)
CCCCCN(CCCOC)C(=O)[C@@H](CCC(=O)O)NC(=O)c1ccc(Cl)c(Cl)c1 | 5.05% (inactive)
N#C/C(=C\c1ccc(O)c(O)c1)C(N)=O | 16.2% (inactive) and 6.7% (inactive)
COc1nc2ccc(Br)cc2cc1[C@@H](c1ccccc1)[C@@](O)(CCN(C)C)c1cccc2ccccc12 | 48% (inactive)
CCO[C@@H](Cc1ccc(OCCc2ccc(OS(C)(=O)=O)cc2)cc1)C(=O)O | 11% (inactive)
Cc1[nH]c(/C=C2\C(=O)Nc3ccccc32)c(C)c1CCC(=O)O | 7.07% (inactive)
C[C@]12CCC3c4ccc(O)cc4CCC3C1CC[C@@H]2OC(=O)CCC1CCCC1 (stereo partly drawn) | -65.2% (inactive) and 3.38% (inactive)
CC(=O)[C@H]1CCC2C3CCC4=CC(=O)CC[C@]4(C)C3[C@H](OC(=O)CCC(=O)O)C[C@@]21C (stereo partly drawn) | -2.62% (inactive)
CN1C2CCC1CC(OC(=O)c1c[nH]c3ccccc13)C2 (stereo not drawn) | 2.23% (inactive)
CC1(c2ccccc2)OC(C(=O)O)=CC1=O (stereo not drawn) | 15.7% (inactive)
COc1ccc2c(c1)OCC(Cc1ccc(OC)c(OC(C)=O)c1)C2=O (stereo not drawn) | -72% (active)
CN(C)CCCCC(=O)Nc1ccc(NC(=S)NC(=O)c2ccc(C(C)(C)C)cc2)cc1 | 78.2% (inactive)
O=C(O)c1ccc(NC2OCC(O)C(O)C2O)cc1 (stereo not drawn) | 11.7% (inactive)
O=C1Cc2c([nH]c3ccc(Br)cc23)-c2ncccc2N1 | 206% (inactive)
CCCCCCCCCCCCCCCC(=O)OC1C(SC)OC(C(NC(=O)C2CC(CCC)CN2C)C(C)Cl)C(O)C1O (stereo not drawn) | -9.26% (inactive)
O=C(O)CCCc1c[nH]c2ccccc12 | 16.7% (inactive)
